From PubChem BioAssay AID602409 (Sanford-Burnham Center for Chemical Genomics, 2012)
Some of the results follow. Calls of active or inactive are those of the source.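 How the source made its calls: active means mean inhibition over four retests above 40%; inactive means the rest.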

Molecular target: C-X-C chemokine receptor type 6 (Homo sapiens) (UniProt O00574)
Test: CXCR6 receptor antagonists, confirmation, cell-based, single concentration, beta-arrestin, luminescence (AID 602409);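 further: receptor stimulated with 10 nM CXCL16 agonist; beta-galactosidase fragment complementation upon beta-arrestin recruitment to receptor; plate controls were CXCL16 plus DMSO for no effect and DMSO without CXCL16 for full effect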
Conditions: CHO-K1 CXCR6 PathHunter beta-arrestin, at 20 µM, stronger effect = higher value

Chain of C-X-C chemokine receptor type 6 (Homo sapiens) (O00574 whole entry, looked up, the tested form may be a part): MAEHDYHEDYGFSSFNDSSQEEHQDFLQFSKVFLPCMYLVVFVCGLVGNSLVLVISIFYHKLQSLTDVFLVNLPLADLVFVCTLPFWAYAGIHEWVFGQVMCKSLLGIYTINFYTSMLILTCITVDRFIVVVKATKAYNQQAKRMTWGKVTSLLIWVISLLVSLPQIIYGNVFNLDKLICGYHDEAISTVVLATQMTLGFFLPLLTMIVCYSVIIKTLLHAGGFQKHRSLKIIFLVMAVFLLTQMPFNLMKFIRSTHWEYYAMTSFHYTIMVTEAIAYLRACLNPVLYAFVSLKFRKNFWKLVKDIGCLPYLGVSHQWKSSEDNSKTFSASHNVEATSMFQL

## CC(=O)OC1C2(CC3N4C(=O)C5(CO)SSC4(CC31O)C(=O)N5C)OC(C)C(C)(C)C2=O (stereo unspecified)
  inhibition: 68.1% (active)
